In PubChem BioAssay (NCATS):
Inconclusive results are not listed. Active and inactive are the calls of the source. The call rests on the fitted dose curve; in most records, active means well fitted curve in the direction sought with a large enough effect; inconclusive means small, poorly fitted or top-dose-only effect, or another doubt; inactive means no such curve, though single readings can be large; an effect the other way counts as inactive or inconclusive.

Tests used:
[1] = qHTS of pediatric cancer cell lines to identify multiple opportunities for drug repurposing: Confirmatory screen for LAN-5 cells (AID 1347113); further: nearly all actives have a fitted effect of over 65% in size
Method in brief: (§1)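 Viability after 48 h compound treatment at 37C, 500-1,000 cells/well, read as ATP luminescence with CellTiter-Glo. Primary screens used 11-point (MIPE, 0.78 nM-46 µM) or 8-point (NPC, 0.59 nM-46 µM) final concentrations; follow-up screens used 11-point dilutions.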

[2] = qHTS of pediatric cancer cell lines to identify multiple opportunities for drug repurposing: Confirmatory screen for DAOY cells (AID 1347114); further: nearly all actives have a fitted effect of over 65% in size; on activity change, negative = cytotoxic: on the % scale 0 is the no-effect control and ±100 the full control effect
Method in brief: (§2)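 Viability measured as metabolically active cells via CellTiter-Glo luminescence following 48 hours of compound exposure, 11-point dilutions in confirmatory testing. 500-1,000 cells/well plated 5 hours before dosing; controls were DMSO and 2.3 µM bortezomib.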

[3] = qHTS of pediatric cancer cell lines to identify multiple opportunities for drug repurposing: Confirmatory screen for NB-EBc1 cells (AID 1347115);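 further: cells exposed to compound for 48 h before the viability read; nearly all actives have a fitted effect of over 45% in size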; on activity change, negative = cytotoxic: on the % scale 0 is the no-effect control and ±100 the full control effect
Method in brief: as §1

[4] = qHTS of pediatric cancer cell lines to identify multiple opportunities for drug repurposing: Confirmatory screen for SJ-GBM2 cells (AID 1347116); further: nearly all actives have a fitted effect of over 60% in size;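 on activity change, negative = cytotoxic: plate controls were DMSO for no effect and bortezomib for full effect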
Method in brief: as §2

[5] = qHTS of pediatric cancer cell lines to identify multiple opportunities for drug repurposing: Confirmatory screen for BT-37 cells (AID 1347117); settings: BT-37 pediatric cancer cells, viability; activity change, negative = cytotoxic: at 45.9 µM (top of the series); further: nearly all actives have a fitted effect of over 55% in size;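 on activity change, negative = cytotoxic: plate controls were DMSO for no effect and bortezomib for full effect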
Method in brief: as §1

[6] = qHTS of pediatric cancer cell lines to identify multiple opportunities for drug repurposing: Confirmatory screen for TC32 cells (AID 1347118);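 further: cells exposed to compound for 48 h before the read; nearly all actives have a fitted effect of over 65% in size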
Method in brief: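 Luminescent CellTiter-Glo read-out of metabolically active TC32 cells after 48 h compound exposure. Primary: MIPE 11-point, 0.78 nM–46 µM; NPC 8-point, 0.59 nM–46 µM. Confirmatory: 11-point dilutions.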

[7] = qHTS of pediatric cancer cell lines to identify multiple opportunities for drug repurposing: Confirmatory screen for MG 63 (6-TG R) cells (AID 1347119); further: nearly all actives have a fitted effect of over 55% in size
Method in brief: as §1

[8] = qHTS of pediatric cancer cell lines to identify multiple opportunities for drug repurposing: Confirmatory screen for control Hh wild type fibroblast cells (AID 1347121); further: nearly all actives have a fitted effect of over 70% in size
Method in brief: as §1

[9] = qHTS of pediatric cancer cell lines to identify multiple opportunities for drug repurposing: Confirmatory screen for U-2 OS cells (AID 1347122); further: nearly all actives have a fitted effect of over 65% in size
Method in brief: as §1

[10] = qHTS of pediatric cancer cell lines to identify multiple opportunities for drug repurposing: Confirmatory screen for Rh41 cells (AID 1347123); further: nearly all actives have a fitted effect of over 60% in size;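 on activity change, negative = cytotoxic: plate controls were DMSO for no effect and bortezomib for full effect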
Method in brief: as §1
Potency means the concentration at half of the fitted maximal effect.

| Compound | Potency [1] | Potency [2] | Potency [3] | Potency [4] | Potency [5] | Potency [6] | Potency [7] | Potency [8] | Potency [9] | Potency [10] | activity change, negative = cytotoxic [5] |
| --- | --- | --- | --- | --- | --- | --- | --- | --- | --- | --- | --- |
| CC(C)(O)Cn1c(NC(=O)c2ccc(-c3cn[nH]c3)s2)nc2cc(CN3CCOCC3)ccc21 | 1.04 µM (active) | 2.61 µM (active) | 1.04 µM (active) | 1.17 µM (active) | 0.737 µM (active) | 1.31 µM (active) | 1.17 µM (active) | 5.22 µM (active) | 1.17 µM (active) | 0.585 µM (active) | – |
| CS[C@H]1SC[C@@H]2C(=O)N(C)[C@H](C(C)C)C(=O)OC[C@H](NC(=O)c3cnc4ccccc4n3)C(=O)N[C@H](C)C(=O)N(C)[C@@H]1C(=O)N(C)[C@H](C(C)C)C(=O)OC[C@H](NC(=O)c1cnc3ccccc3n1)C(=O)N[C@H](C)C(=O)N2C | inactive | 0.0147 µM (active) | inactive | inactive | – | – | inactive | inactive | 0.0208 µM (active) | 0.0059 µM (active) | 1.7% (active) |
| C[C@@H](Oc1ccc2[nH]nc(C=Cc3cnn(CCO)c3)c2c1)c1c(Cl)cncc1Cl | 0.827 µM (active) | 18.5 µM (active) | 13.1 µM (active) | 18.5 µM (active) | 18.5 µM (active) | 2.33 µM (active) | 0.737 µM (active) | 13.1 µM (active) | 2.08 µM (active) | 0.104 µM (active) | – |
| CN[C@@H]1C[C@H]2O[C@@](C)([C@H]1OC)n1c3ccccc3c3c4c(c5c6ccccc6n2c5c31)C(=O)N[C@H]4O | 0.928 µM (active) | 1.47 µM (active) | 2.61 µM (active) | 2.61 µM (active) | 2.61 µM (active) | 0.414 µM (active) | 0.104 µM (active) | 10.4 µM (active) | 0.369 µM (active) | 1.04 µM (active) | – |
| CC(=O)[C@]1(O)Cc2c(O)c3c(c(O)c2[C@@H](O[C@H]2C[C@H](N)[C@@H](O)[C@H](C)O2)C1)C(=O)c1ccccc1C3=O | 0.329 µM (active) | 2.08 µM (active) | 0.465 µM (active) | 0.369 µM (active) | 0.329 µM (active) | 0.293 µM (active) | – | – | 1.31 µM (active) | 0.329 µM (active) | – |
| COc1ccc(S(=O)(=O)Nc2cccnc2Nc2ccc(O)cc2)cc1 | 1.65 µM (active) | 0.369 µM (active) | 2.33 µM (active) | – | 1.31 µM (active) | 0.737 µM (active) | 0.465 µM (active) | inactive | 0.827 µM (active) | – | – |
| Cc1cnc(Nc2ccc(N3CCN(C)CC3)cc2)nc1Nc1cccc(S(=O)(=O)NC(C)(C)C)c1 | 7.37 µM (active) | 18.5 µM (active) | 14.7 µM (active) | – | 5.85 µM (active) | 2.33 µM (active) | 2.93 µM (active) | 14.7 µM (active) | – | 3.29 µM (active) | – |
| CC1(C)O[C@@H]2C[C@H]3[C@@H]4CCC5=CC(=O)C=C[C@]5(C)[C@@H]4[C@@H](O)C[C@]3(C)[C@]2(C(=O)CO)O1 | inactive | inactive | inactive | inactive | inactive | inactive | inactive | inactive | inactive | inactive | – |
| CC(C)C[C@H](NC(=O)[C@@H](NC(=O)c1cccc(-c2ccccc2)n1)[C@@H](C)O)B(O)O | 0.0369 µM (active) | 0.0369 µM (active) | 0.0585 µM (active) | 0.0465 µM (active) | 0.0737 µM (active) | 0.0585 µM (active) | 0.0165 µM (active) | 20.8 µM (active) | 0.0369 µM (active) | 0.0737 µM (active) | – |
| C=CC(=O)Nc1ccc2ncnc(Nc3ccc(OCc4cccc(F)c4)c(Cl)c3)c2c1 | 20.8 µM (active) | 7.37 µM (active) | 20.8 µM (active) | 2.61 µM (active) | 9.27 µM (active) | 7.37 µM (active) | 8.27 µM (active) | – | – | 0.465 µM (active) | – |
| Nc1nc2c(c(=O)[nH]1)N(C=O)[C@H](CNc1ccc(C(=O)N[C@@H](CCC(=O)O)C(=O)O)cc1)CN2 | inactive | inactive | inactive | inactive | inactive | 10.4 µM (active) | inactive | – | inactive | inactive | – |
| COc1cccc2c1C(=O)c1c(O)c3c(c(O)c1C2=O)C[C@@](O)(C(=O)CO)C[C@H]3O[C@H]1C[C@H](N)[C@H](O)[C@H](C)O1 | 0.369 µM (active) | 3.69 µM (active) | – | 0.928 µM (active) | 0.293 µM (active) | 0.261 µM (active) | – | – | 13.1 µM (active) | 0.928 µM (active) | – |
| CC(=O)ON=C1C(c2c(O)[nH]c3cc(Br)ccc23)=Nc2ccccc21 | 14.7 µM (active) | – | 16.5 µM (active) | – | 16.5 µM (active) | 16.5 µM (active) | 18.5 µM (active) | inactive | – | – | – |
| CCN(CC)CCNC(=O)c1c(C)[nH]c(C=C2C(=O)Nc3ccc(F)cc32)c1C | 10.7 µM (active) | 17 µM (active) | inactive | – | – | – | 13.5 µM (active) | – | 24 µM (active) | 7.59 µM (active) | – |
| Nc1ncn([C@@H]2O[C@H](CO)[C@@H](O)[C@@H]2O)c(=O)n1 | 16.5 µM (active) | – | 13.1 µM (active) | 16.5 µM (active) | 16.5 µM (active) | 4.65 µM (active) | – | – | 8.27 µM (active) | 16.5 µM (active) | – |
